# Measurements published in PubChem BioAssay AID1345083 (National Center for Advancing Translational Sciences (NCATS), 2018).
# In all, about 94,000 compounds went through this assay and about 6,200 (6.6%) were called active. Entries that show only a call come without a potency. About 31% were inconclusive and are not listed. Calls follow the shape of the dose curve; as a rule, active = well fitted inhibition curve with a large enough effect; inconclusive = small, poorly fitted or top-dose-only effect; inactive = flat fitted curve, though single readings scatter. This excerpt belongs to a sample that is enriched for actives.
# Assay: Cytotoxic Profiling in HEK 293 Cell Line of Diverse Libraries Using Quantitative High-Throughput Screening; also: nearly all actives have a fitted effect of over 60% in size
# Conditions: HEK 293 viability, ATP luminescence (CellTiter-Glo), 48-72 h; series mostly up to 115 µM
# Summary of the method: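 HEK 293 seeded at 250 cells/well receive compound via pintool. After 48 or 72 hr at 37 degree Celsius, 5% CO2 and 95% humidity, CellTiter-Glo is dispensed and luminescence read following 10 min at room temperature.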
# Potency is read from the fitted curve at half-maximal effect.
row,Compound,Potency
1,O=C(c1cccc(F)c1)N1CCCC(CN2CCOCC2)CC1 (stereo not drawn),inactive
2,O=C(NC1CCCN(c2nc3ncccc3o2)C1)c1ccc(F)cc1 (stereo not drawn),inactive
3,CN(C)c1ccc(CNCC2(COc3ccc(S(C)(=O)=O)cc3)C[C@@H](O)[C@@H](O)C2)cc1 (stereo partly drawn),inactive
4,Cn1ncc2c(C(=O)NCc3ccc(F)cc3F)cc(-c3ccccc3C(F)(F)F)nc21,31.6 µM (active)
5,N#Cc1cccc(NC(=O)O[C@@H]2CO[C@H]3[C@@H]2OC[C@@H]3Nc2nccc(-c3ccccc3)n2)c1,22.4 µM (active)
6,COc1ccc(-c2cc(N3CCCC(NC(=O)c4ccsc4)C3)n[nH]2)cc1 (stereo not drawn),35.5 µM (active)
7,Cc1ccccc1S(=O)(=O)N1CCN(C(=O)N2CC3CC(C2)[C@H]2CCCC(=O)N2C3)CC1 (stereo partly drawn),inactive
8,Cn1cccc1C(=O)N1CC[C@@H]2NC(=O)[C@H]3C[C@H](NC(=O)C4CC4)CN3C(=O)[C@H]21,inactive
9,CC1=C[C@@H](CNC(C)C)[C@H](C(C)C)C[C@H]1Cc1nnc(-c2ccc(N(C)C)cc2)o1,31.6 µM (active)
10,CC(=O)N1CCC(N2CCOC[C@H]2c2ncc(-c3ccc(Cl)s3)[nH]2)CC1,inactive
11,Cc1ccc2c(n1)N(C)[C@H](CO)CCN(Cc1ccccc1C)C2,89.1 µM (active)
12,COc1ccc(C(=O)N2CCc3n[nH]c(=O)n3CC2)cc1F,inactive
13,COc1ccccc1-c1cnc(Nc2ccncc2)c2c1CCO2,63.1 µM (active)
14,CCOCc1nc(C2CCCN(C(=O)NC(C)C)C2)no1 (stereo not drawn),inactive
15,COc1cccc(-c2cc(C(=O)N3CCN(C(C)=O)CC3)c3cnn(C)c3n2)c1,inactive
16,O=C(c1ccoc1)N1CCC(Oc2ncccc2C(=O)N2CCOCC2)C1 (stereo not drawn),inactive
17,CCc1nc(-c2c3n(c(=O)n(CC(=O)NC4CCCCC4)c2=O)CCCC3)no1,inactive
18,Cc1ccc(CNC(=O)c2ccc3c(c2)N(C)C2CCCCN2C3=O)cc1C (stereo not drawn),inactive
19,O=C(C1NCCc2[nH]cnc21)N1CCc2nnc(-c3ccccc3)n2CC1 (stereo not drawn),inactive
20,NC(=O)c1cccnc1OC1CCN(Cc2cccnc2)CC1,inactive
21,CC1CCN(C(=O)c2ccccc2OCC2CCCN(Cc3cncs3)C2)CC1 (stereo not drawn),inactive

row,Compound,Potency
1,c1cncc(-c2cnc([C@@H]3COCCN3Cc3cnc4ccccc4c3)[nH]2)c1,inactive
2,O=C(O)C[C@@H]1CCN(S(=O)(=O)c2ccccc2)C[C@@H]1CC1=NCCc2cc(F)ccc21,inactive
3,CCCS(=O)(=O)N1CCC(Nc2nccnc2OCC)CC1,inactive
4,O=C(NCc1cccnc1)C1CCCN(c2ccnc3ccnn23)C1 (stereo not drawn),inactive
5,COCCOCC(=O)N1CCC2(CC1)NCCc1c2[nH]c2ccccc12,inactive
6,CCN(Cc1ccccc1)C(=O)CC1CCCN(c2cnn(CCOC)c(=O)c2)C1 (stereo not drawn),inactive
7,O=C(NCc1cccnc1)c1cn2cc(-c3cccc(C(F)(F)F)c3)sc2n1,28.2 µM (active)
8,COc1ccc(C(=O)N2CCN(Cc3ccccc3-c3ccc(C)c(Cl)c3)CC2)cc1,inactive
9,Cc1cc(C)n(Cc2cc(C(=O)N3CCSCC3)n[nH]2)n1,inactive
10,CC1=C[C@@H](CN2CCOCC2)[C@H](C(C)C)C[C@H]1Cc1nnc(-c2ccc([N+](=O)[O-])cc2)o1,39.8 µM (active)
11,Cc1oc2c(c1C(=O)NC1CCN(C)CC1)CN(C)CC2,inactive
12,COc1ccc(N2C(=O)CSC23CCN(C(=O)c2ccc(C)cc2)CC3)cc1,inactive
13,Cc1ccc(Nc2ccnc(N3CCCC3C(=O)N3CCC(Cc4ccccc4)CC3)n2)cc1 (stereo not drawn),14.1 µM (active)
14,Cc1cnc(CCNC(=O)c2cn(C)cn2)n1C1CC1,inactive
15,O=C(NCc1cccc(Cl)c1)c1ccc2nnc(Cc3ccc(Cl)cc3)n2c1,44.7 µM (active)
16,CC1(C)[C@H](Cc2cc(CCO)on2)C[C@@H]1NCC1CC1,inactive
17,O=C(CN1CCCC1=O)NC1CCCc2nc(-c3ccccc3)ncc21 (stereo not drawn),inactive
18,CC(=O)N1CCC(c2nnc3n2C(C(=O)NCCCc2ccccc2)CC3)CC1 (stereo not drawn),inactive
19,CC(C)C1=NOC2(CCN(C(=O)c3ccccc3F)C2)C1 (stereo not drawn),inactive
20,Cc1nn2c(c1-c1ccccc1-c1ccccc1)N(CC1CC1)CCC2,2.82 µM (active)
21,CN(Cc1ccc(OC(F)(F)F)cc1)Cc1ccc(-c2ccccc2)cc1,inactive

row,Compound,Potency
1,O=C(c1ccccc1)N1CCC2(CC(c3cccnc3)=NO2)C1 (stereo not drawn),inactive
2,O=C(c1ccc(CO)o1)N1CCC2(CC1)[C@H](O)C[C@@H]2OCCO,inactive
3,CN1C[C@@H](NC(=O)c2cnccn2)C[C@H]1c1nc(-c2ccc3c(c2)OCO3)no1,inactive
4,CC(=O)NCc1nnc2n1C(C(=O)N1CCN(C)CC1)CC2 (stereo not drawn),inactive
5,CCCN(CC1CCOC1)C(=O)Nc1cc(C)ccc1OC (stereo not drawn),inactive
6,Cc1ccc(C(=O)N2CCC(C(=O)N3CCC(N4CCOCC4=O)CC3)CC2)cc1,inactive
7,COC1CCOC2(CCN(C(=O)c3cnccn3)CC2)C1 (stereo not drawn),inactive
8,C=CCN1C[C@@H]2CN(C(=O)CCc3cccc(OC)c3)C[C@]2(C(=O)O)C1,inactive
9,Cn1cc(CN2CCOC[C@H]2c2ncc(-c3cccc(F)c3)[nH]2)c2ccccc21,35.5 µM (active)
10,CN(C)C(=O)N1CCN(C(=O)c2cccc(-c3ccccn3)c2)CC1,inactive
11,Cc1ccc(NC(=O)[C@@H]2CNC[C@H](C(=O)NCc3ccccn3)C2)cn1,inactive
12,Cc1csc(CCNC(=O)C[C@H]2NC(=O)c3ccccc3NC2=O)n1,inactive
13,Cc1ccc(S(=O)(=O)N2CCCC(CCC(=O)N(C)C)C2)cc1 (stereo not drawn),inactive
14,CNc1nc(N2CC[C@H](N3CCN(C)CC3)[C@H](CCC(=O)O)C2)ncc1F,inactive
15,Cc1cc2nc3n(c(=O)c2n1CC(=O)NC1CCCCC1)CCCC3,inactive
16,COc1cccc([S+](=O)([O-])N2CCCC3(CC(c4cccc(C(F)(F)F)c4)=NO3)C2)c1 (stereo not drawn),inactive
17,Cc1nn2c(c1-c1ccccc1-c1ccccc1)N(C(=O)CN1CCOCC1)CCC2,inactive
18,COCC(=O)Nc1ccc2c(c1)CN(Cc1ccccc1F)C(=O)C(C)O2 (stereo not drawn),inactive
19,Cc1cccc(CN2CCc3ncc(C(=O)NCc4ccccc4)n3CC2)n1,100 µM (active)
20,COCCN(C)Cc1ccc(CC2CCN(C(=O)C3(c4ccc(OC)cc4)CC3)CC2)cc1,39.8 µM (active)
21,CCc1ocnc1C(=O)NC1CC(c2cc(N3CCC(O)C3)ncn2)C1 (stereo not drawn),inactive
